BoNT F protease: BoNT F light chain protease inhibition | Multiplex microsphere protease cleavage assay, flow cytometry | inhibition, % at 10 µM | 360,000 compounds, 0.22% hits | AID 588497; in the data active = inhibition above about 35%, passing the limit was not always enough; inconclusive = no clear call, values can overlap the other calls
BoNT A protease: inhibitors of Botulinum neurotoxin A light chain protease | multiplex microsphere protease substrate cleavage, flow cytometry | 360,000 compounds, 0.17% hits | inhibition, % at 10 µM | AID 588499
Autofluor counter: compound fluorescence in toxin protease inhibitor counterscreen; AID 624483; fluorescence intensity (test concentration not listed); 360,000 compounds, 3.1% hits; compound autofluorescence counterscreen, microsphere flow cytometry; stronger effect = higher value; in the data active = fluorescence intensity above about 16000; inconclusive = no clear call, values can overlap the other calls
3CLpro inhibitor: SARS-CoV 3CLpro protease inhibition. recombinant SARS-CoV 3CLpro, quenched FRET peptide cleavage. inhibition, % at 6 µM. 290,000 compounds, 0.14% hits. AID 1706; in the data active = inhibition above about 12%
Anthrax LF prot: inhibitors of Bacillus anthracis lethal factor protease | 360,000 compounds, 0.12% hits | P15917 | multiplex microsphere protease cleavage assay, LF | inhibition, % at 10 µM
Target sequence (P15917 whole entry, looked up): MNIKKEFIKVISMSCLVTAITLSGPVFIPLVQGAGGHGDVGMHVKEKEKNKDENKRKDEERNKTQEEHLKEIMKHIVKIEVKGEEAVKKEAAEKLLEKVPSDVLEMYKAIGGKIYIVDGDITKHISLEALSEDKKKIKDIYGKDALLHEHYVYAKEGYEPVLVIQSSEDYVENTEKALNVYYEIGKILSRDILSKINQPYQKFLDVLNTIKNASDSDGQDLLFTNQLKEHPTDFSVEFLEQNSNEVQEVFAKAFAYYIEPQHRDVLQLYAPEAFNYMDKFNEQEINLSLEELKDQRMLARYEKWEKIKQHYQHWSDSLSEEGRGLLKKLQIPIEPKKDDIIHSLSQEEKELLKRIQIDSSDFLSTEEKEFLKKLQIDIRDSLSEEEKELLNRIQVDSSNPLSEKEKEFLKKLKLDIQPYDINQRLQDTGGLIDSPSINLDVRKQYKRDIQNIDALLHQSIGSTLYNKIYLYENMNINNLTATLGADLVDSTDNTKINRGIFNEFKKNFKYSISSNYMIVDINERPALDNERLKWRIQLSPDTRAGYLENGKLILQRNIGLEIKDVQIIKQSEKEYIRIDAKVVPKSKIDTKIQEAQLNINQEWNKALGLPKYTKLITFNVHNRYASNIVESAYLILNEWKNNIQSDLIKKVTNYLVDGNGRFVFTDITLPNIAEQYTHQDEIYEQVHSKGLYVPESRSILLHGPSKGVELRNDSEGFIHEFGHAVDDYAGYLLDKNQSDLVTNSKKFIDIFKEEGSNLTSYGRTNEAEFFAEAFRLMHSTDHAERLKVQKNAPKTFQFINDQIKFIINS
BJeLR viability: kills HRASV12-expressing BJeLR cells | inhibition, % (no concentration beside the values) | AID 1554 | BJeLR (HRASV12) viability, CellTiter-Glo ATP luminescence, 48 h | 300,000 compounds, 0.17% hits; in the data active = inhibition above about 50%; inconclusive = no clear call, values can overlap the other calls
Hits are given with their value; i = inactive; ? = inconclusive; nt = not tested or not shown. An excerpt weighted towards active compounds, which were near 3.6% of everything screened. Cut-off read from the data, not from the text of the source, unless noted: active = inhibition above about 30%; inconclusive = no clear call, values can overlap the other calls; inactive = below that.

SMILES	BoNT F protease	BoNT A protease	Autofluor counter	3CLpro inhibitor	Anthrax LF prot	BJeLR viability
Cc1cc(C)nc(/N=C(\N)C2=C(O)CC(C)(C)CC2=O)n1	i	i	21038	i	i	i
C=CCc1cccc(/C=N/NC(=O)c2ccc3nc[nH]c3c2)c1O	i	i	i	i	i	i
COc1ccc(C(=O)Nc2ccccc2-c2nnn(CC(=O)Nc3ccc4c(c3)OCCO4)n2)cc1	i	i	20699	i	i	i
Cc1cc2c(cc1C)NC(CC(=O)NCc1ccccc1)C(=O)N2 (configuration not stated)	i	i	23973	i	i	i
CCC(=O)Nc1cc(C(=O)OCC(=O)c2ccccc2Cl)ccc1C	i	i	20188	i	i	i
Cc1cc(C(=O)CSc2nnc(-c3ccc(Cl)cc3)n2C)c(C)n1CC1CCCO1 (configuration not stated)	i	i	22941	i	i	i
CC(C)(C)C(=O)NC1(C(F)(F)F)C(=O)Nc2c1c(=O)[nH]c(=O)n2Cc1ccco1 (configuration not stated)	i	i	i	i	i	i
O=C(Cc1ccc(-c2ccccc2)cc1)NCc1ccccc1	i	i	i	i	i	63.7
O=C(O)c1ccc(S(=O)(=O)Nc2ccc3c(c2)OCCO3)cc1	?	i	i	i	31.2	i
O=C(Cc1coc2ccc3ccccc3c12)Nc1nccs1	i	i	i	i	i	i
COC(=O)c1cc(OC)c(OC)cc1NC(=S)N1CCC(C(N)=O)CC1	i	i	17588	i	i	i
COc1ccc(C(=O)NC(=S)NCc2ccccc2)cc1	i	i	i	i	i	i
Cc1cc(C)cc(Nc2ncnc3nc[nH]c23)c1	i	i	i	i	i	i
COc1ccc(-n2c(/C=C(\C)O)nc(=O)c3c(C)cc(C)nc32)cc1	i	i	22184	i	i	i
COc1cccc(-c2nnc(SCC(=O)Nc3cc(C)on3)n2C)c1	i	i	i	i	i	i
CCN1/C(=C/c2ccc3cc(C)ccc3[n+]2CC)Sc2cc(C)ccc21	i	55	i	i	i	nt
COc1ccc(-c2c(C)n([O-])c(C)c(C)[n+]2=O)cc1OC	i	i	i	i	i	i
COCCCNC(=O)/C=C/c1cccc(Cl)c1	i	i	20665	i	i	i
COC(=O)c1cc(OC)c(OC)cc1NC(=O)CN1C(=O)c2ccccc2C1=O	i	i	i	i	i	i
COCCNc1nc(-c2ccc(OC)cc2)c(-c2ccc(OC)cc2)s1	i	i	i	i	i	i
C[C@H](NC(=O)[C@@H]1CCCN1C(=O)[C@@H]1CCCN1)c1ccccc1	i	i	i	nt	i	nt
CC1CN(C2=NC(=O)/C(=C3/C(=O)N(Cc4ccc(F)cc4)c4ccccc43)S2)CC(C)O1 (configuration not stated)	?	?	i	i	32	i
N#CC(c1cccc(Cl)c1)c1ccc2c(C(F)(F)F)cc(C(F)(F)F)nc2n1 (configuration not stated)	i	i	i	i	i	76
O=C(NCc1ccccc1)NC1(C(=O)Nc2ccc3c(c2)OCCO3)CCCCC1	i	i	22030	i	i	i
CCOc1ccc(C(=O)C[n+]2cccc3cc(C)ccc32)cc1	79	i	25078	i	i	i
SMILES	BoNT F protease	BoNT A protease	Autofluor counter	3CLpro inhibitor	Anthrax LF prot	BJeLR viability
Cc1ccc(C)c(N2CCN(S(=O)(=O)c3ccc4c(c3)CCN4C(=O)CCC(=O)O)CC2)c1	i	i	i	i	i	i
O=C(Nc1cccc2c1CCCC2)C1CCCN(S(=O)(=O)c2cccc3nonc23)C1 (configuration not stated)	i	i	i	i	i	i
COc1ccc(C(=O)Nc2ncccc2C)cc1S(=O)(=O)N1CCOCC1	nt	nt	nt	nt	nt	i
CSc1ccc(NC(=O)N2CCN(c3nc4ccccc4s3)CC2)cc1	i	?	21539	i	i	i
Cc1[nH]c(=O)c(C#N)c2c1COC(C)(C)C2	i	i	i	i	i	i
Cc1cc(NC(=S)N(Cc2ccc(Br)cc2)Cc2ccc(C(=O)O)cc2)ccc1Cl	i	i	i	i	i	i
COCCOC(=O)c1c(C)n(C)c2ccc(OC(=O)N(C)C)cc12	i	i	22829	i	i	i
O=C(Cc1ccc(Cl)cc1)c1c[nH]c(C(=O)NCc2cccnc2)c1	i	i	i	i	i	78
Cc1nnc(SCC(C)C)[nH]c1=O	i	i	i	i	i	i
C[C@@H]1CCCCO[C@H](CN(C)Cc2ccc3c(c2)OCO3)[C@@H](C)CN([C@H](C)CO)C(=O)c2cc(NC(=O)c3ccccc3)ccc2O1	i	i	i	nt	i	nt
CSc1ccc(-c2cc3c(c4c2ccn4C)C2CCC3C2)cc1 (configuration not stated)	i	i	i	nt	i	nt
COCCN(C(=O)c1ccccc1F)c1nnc(-c2ccc(OC)cc2)s1	i	i	i	i	i	i
Cc1nc2c(C(=O)NCc3ccc4c(c3)OCO4)c[nH]n2c(=O)c1Cl	i	i	25275	i	i	i
COC(=O)CC1(C(=O)OC)Nc2cc(Cl)c(Cl)cc2S(=O)(=O)N1O (configuration not stated)	i	i	i	nt	i	nt
CC(=O)N1CCN(S(=O)(=O)c2cccc(C(=O)OCC(=O)N(CCC#N)c3ccc(F)cc3)c2)CC1	i	i	i	nt	i	nt
CCC(Oc1ccccc1OC)C(=O)Nc1ccc2c(c1)OCO2 (configuration not stated)	i	i	i	i	i	i
CC(=O)c1cnc(N2CCCCC2)nc1C	i	i	21581	i	i	i
CC1=C(C(=O)Nc2cc(C)ccc2C)C(c2cccs2)NC(=S)N1 (configuration not stated)	i	i	21275	i	i	i
COc1ccc(CNCCc2ccccc2)cc1OCC(N)=O	i	i	20991	i	i	i
Cc1cccc(N2CCN(C(=S)Nc3ccc4nc(N5CCN(C)CC5)cc(C)c4c3)CC2)c1C	i	i	i	i	i	70.6
CCOC(=O)C1CCN(Cc2cnc(NC(=O)OC)s2)CC1	?	?	?	i	?	i
Cc1ccc(CNC(=O)CCNS(=O)(=O)c2ccc(C)cc2)cc1	?	i	i	i	i	i
O=C(CCC(=O)NC1CCN(Cc2ccccc2)CC1)NCc1ccco1	i	?	23478	i	i	i
COc1ccc(-c2nnn(CCc3nn[nH]n3)n2)cc1OC	i	i	21931	i	i	i
Cc1cc(C)c2nc(C)cc(N/N=C/c3ccc(O)cc3)c2c1	i	i	i	i	i	51.2
SMILES	BoNT F protease	BoNT A protease	Autofluor counter	3CLpro inhibitor	Anthrax LF prot	BJeLR viability
CNc1ccccc1C(=O)OCC(=O)N(CCOC)c1c(N)n(CC(C)C)c(=O)[nH]c1=O	?	?	i	nt	?	i
CSCCC(NC(=O)OCc1ccccc1)NC(=O)OCc1ccccc1	i	i	i	nt	i	nt
COC(=O)CSc1nnc(CNC(=O)c2cccc(C)c2)n1-c1ccccc1OC	i	?	22455	i	i	i
C(=N\Nc1nc(N2CCOCC2)nc(N2CCOCC2)n1)/c1cccnc1	i	i	22356	i	i	i
CN(CC(=O)Nc1ccccc1C(=O)N1CCCC1)S(=O)(=O)c1ccc(Cl)cc1	i	i	24313	i	i	i
CCCCNCCOCCSc1ccc(Cl)cc1	i	i	21188	i	i	i
Cc1ccccc1C(=O)NC1CCN(CC(=O)Nc2ccccc2Cl)CC1	i	i	i	i	i	i

Assay outcomes: PubChem, several laboratories
